Some test systems named below: DU-145 prostate; K-562 leukemia; MALME-3M melanoma; MDA-MB-231 breast; RXF 393 renal; SF-268 CNS; SF-295 CNS; SF-539 CNS; UACC-257 melanoma; M14 melanoma.
Assay in all cases: NCI-60 one-dose screen, 48 h (100 = growth as untreated, 0 = no growth, -100 = all killed)
What all share (conditions): 10 µM unless noted

This is part of a sample that, as a whole, favours compounds with a hit. Of some 83,000 tested, about 20% had one in any assay.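 How to read the values: 0–100, growth inhibition (40 = 60% inhibited); 0, no net growth; -100 to 0, cell death (-40 = 40% of starting cells died; -100 = all dead).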 A number with no mark means an inactive call. The source made the active and inactive calls. How the source made its calls: active means growth percent below 10; inactive means the rest.

As to `CC1(C)c2[nH]c3ccccc3c2C[C@]2(C)[C@H]3C(=O)C=C4[C@@H]5C[C@@](C)(C(N)=O)CC[C@]5(C)CC[C@@]4(C)[C@]3(C)CC[C@@H]12`, the growth with DU-145 prostate was 92.2%; in the experiment with K-562 leukemia, 31.3%; in the experiment on MALME-3M melanoma, 79.3%; in the experiment on MDA-MB-231 breast, 74.1%; in the experiment with RXF 393 renal it was 70.5%; in the experiment on SF-268 CNS, 69.1%. Further, the growth in the experiment on SF-295 CNS was 82.9%; in the experiment on SF-539 CNS, 92.8%; in the experiment with UACC-257 melanoma, 83.2%; in the experiment with M14 melanoma it was 80.2%.

Take `C=C1C(=O)O[C@H]2[C@H]1CC/C(COC(=O)NCC(C)c1ccc(CC(C)C)cc1)=C\CC[C@@]1(C)O[C@@H]21` (stereo not given in full): the growth in the experiment with DU-145 prostate is 16.4%; in the experiment with K-562 leukemia it was -18.2% (active); in the experiment on MALME-3M melanoma, -62.7% (active); in the experiment on MDA-MB-231 breast, -62.8% (active); in the experiment on RXF 393 renal it was -73.7% (active); in the experiment on SF-268 CNS, -17.1% (active). In addition, the growth was 83.4% with SF-295 CNS, -77% (active) in the experiment on SF-539 CNS, 56.1% with UACC-257 melanoma and -29.8% (active) in the experiment with M14 melanoma.

Consider `O=C(/C=C(/C=C/c1csc2ccccc12)OB(F)F)/C=C/c1csc2ccccc12`, for which the growth was 28.5% with DU-145 prostate; 23.2% in the experiment on K-562 leukemia; 9.2% (active) with MALME-3M melanoma; 2.45% (active) in the experiment on MDA-MB-231 breast; -28.4% (active) in the experiment on RXF 393 renal; 5.79% (active) in the experiment with SF-268 CNS. Besides, the growth in the experiment on SF-295 CNS is 87%; in the experiment with SF-539 CNS it was 40.8%; with UACC-257 melanoma, 57.7%; in the experiment with M14 melanoma, 8.88% (active).

With `O=Cc1cc2ccccc2nc1Oc1ccc(C(F)(F)F)cc1`, the growth in the experiment on DU-145 prostate is 98.4%; in the experiment on K-562 leukemia, 59%; with MALME-3M melanoma, 96%; with MDA-MB-231 breast it was 75.7%; in the experiment on RXF 393 renal, 91.9%; in the experiment with SF-268 CNS, 83.4%. The growth with SF-295 CNS is 82.9%; in the experiment with SF-539 CNS it was 97.8%; in the experiment on UACC-257 melanoma it was 107%; with M14 melanoma, 99.8%.

For `CCOC(=O)c1cc(C#N)n2ccc3ccccc3c12`, the growth with DU-145 prostate is 103%; with K-562 leukemia it was 106%; in the experiment on MALME-3M melanoma, 104%; in the experiment with MDA-MB-231 breast, 102%; in the experiment on RXF 393 renal it was 98.9%; in the experiment on SF-268 CNS, 94.2%. Further, the growth in the experiment on SF-295 CNS was 96.5%; with SF-539 CNS, 98.7%; with UACC-257 melanoma, 104%; with M14 melanoma, 108%.

With `O=C(O)c1ccc(NCc2cn(-c3ccc(C(F)(F)F)cc3)nc2-c2ccc(C(=O)O)cc2)cc1`, the growth was 115% in the experiment on DU-145 prostate; 105% in the experiment with K-562 leukemia; 127% in the experiment with MALME-3M melanoma; 111% with MDA-MB-231 breast; 112% in the experiment with RXF 393 renal; 97.8% in the experiment with SF-268 CNS. The growth was 100% with SF-295 CNS, 97% in the experiment on SF-539 CNS, 109% with UACC-257 melanoma and 106% in the experiment on M14 melanoma.

Turning to `Cc1ccc(NC(C(=O)c2ccccc2)c2ccccc2)cc1` (stereo not given), the growth was 58.2% in the experiment with DU-145 prostate; 46.5% with K-562 leukemia; -2.02% (active) in the experiment on MALME-3M melanoma; 72.4% with MDA-MB-231 breast; 95.2% in the experiment on RXF 393 renal; 68.6% in the experiment with SF-268 CNS. The growth in the experiment on SF-295 CNS was 53.2%; in the experiment with SF-539 CNS, 78.4%; with UACC-257 melanoma, 10.5%; in the experiment with M14 melanoma, 77.6%.

Regarding `O=C(NCCNc1nccc(-c2c(-c3cccc(F)c3)nc3sccn23)n1)c1ccc(Cl)cc1`, the growth is 71% in the experiment on DU-145 prostate; 54.4% in the experiment with K-562 leukemia; 34.9% in the experiment on MALME-3M melanoma; 65.5% in the experiment on MDA-MB-231 breast; 72.9% in the experiment on RXF 393 renal; 67.9% with SF-268 CNS. The growth was 73.8% with SF-295 CNS, 90% in the experiment with SF-539 CNS, 76% in the experiment with UACC-257 melanoma and 38.8% in the experiment on M14 melanoma.

Take `C=C1C(=O)O[C@H]2[C@H]1CC/C(CNC(=O)/C=C/c1ccccc1)=C\CC[C@@]1(C)O[C@@H]21`: the growth is -34.3% (active) with DU-145 prostate; 1.51% (active) in the experiment on K-562 leukemia; -50.1% (active) in the experiment on MALME-3M melanoma; -15.2% (active) in the experiment on MDA-MB-231 breast; -90.2% (active) with RXF 393 renal; 48.1% with SF-268 CNS. In addition, the growth was 62.3% in the experiment on SF-295 CNS, -63.8% (active) in the experiment with SF-539 CNS, -55.1% (active) in the experiment on UACC-257 melanoma and -63.2% (active) in the experiment on M14 melanoma.

With `Cc1cc2c(C(=O)NCC#N)cccc2n1-c1nc2c(c(NCc3ccccc3)n1)CCCC2`, the growth in the experiment with DU-145 prostate is 2.51% (active); in the experiment with K-562 leukemia, 1.31% (active); in the experiment on MALME-3M melanoma, -72.1% (active); with MDA-MB-231 breast, -78.9% (active); in the experiment on RXF 393 renal it was -68.9% (active); in the experiment with SF-268 CNS, -35.1% (active). For the same compound, the growth was -76.2% (active) with SF-295 CNS, -24.5% (active) in the experiment with SF-539 CNS, -36.4% (active) in the experiment with UACC-257 melanoma and -45% (active) in the experiment on M14 melanoma.

In the case of `Cc1cc2nc3c4ccc(Br)cc4n(CCN(C)C)c3nc2cc1C`, the growth was 3.18% (active) in the experiment on DU-145 prostate; 4.08% (active) in the experiment on K-562 leukemia; 0.769% (active) in the experiment on MALME-3M melanoma; 15.2% in the experiment on MDA-MB-231 breast; 16.4% in the experiment with RXF 393 renal; 31% in the experiment with SF-268 CNS. Moreover, the growth is 14.8% in the experiment on SF-295 CNS, 17.2% in the experiment with SF-539 CNS, 18% in the experiment with UACC-257 melanoma and 14.8% with M14 melanoma.

In the case of `CN(C)CCC(=O)c1ccc([N+](=O)[O-])cc1`, the growth in the experiment on DU-145 prostate is 108%; in the experiment with K-562 leukemia it was 114%; in the experiment with MALME-3M melanoma, 104%; with MDA-MB-231 breast it was 100%; in the experiment with RXF 393 renal, 108%; in the experiment on SF-268 CNS it was 112%. In addition, the growth in the experiment on SF-295 CNS was 103%; in the experiment with SF-539 CNS it was 96.4%; with UACC-257 melanoma, 108%; in the experiment on M14 melanoma it was 102%.

For the compound `C/C(=N\Nc1cc(C)nc2ccc(Br)cc12)c1ccc([N+](=O)[O-])cc1`, the growth in the experiment on DU-145 prostate is 64.8%; in the experiment with K-562 leukemia it was 11.3%; in the experiment on MALME-3M melanoma it was 123%; in the experiment on MDA-MB-231 breast, 59.4%; with RXF 393 renal it was 68.6%; in the experiment with SF-268 CNS it was 97.8%. Moreover, the growth with SF-295 CNS is 49.4%; in the experiment with SF-539 CNS, -43.6% (active); in the experiment on UACC-257 melanoma, 107%; with M14 melanoma it was 84.6%.

As for `Nc1nc(Nc2ccccc2SSc2ccccc2Nc2nc(N)nc(-c3ccc(C(F)(F)F)cc3)n2)nc(-c2ccc(C(F)(F)F)cc2)n1`, the growth in the experiment with DU-145 prostate is 73.4%; with K-562 leukemia, 55%; in the experiment on MALME-3M melanoma it was 93%; in the experiment with MDA-MB-231 breast, 67.4%; in the experiment on RXF 393 renal, 78.6%; in the experiment on SF-268 CNS, 50.4%. Also, the growth was 65.5% with SF-295 CNS, 88.2% in the experiment on SF-539 CNS, 106% with UACC-257 melanoma and 72.5% in the experiment with M14 melanoma.

For `CC1=CCC(OC(=O)C(C)(O)CCC(O)(C(=O)OC2(C)C=CC(O)(C(C)C)CC2)C(C)C)(C(C)C)CC1` (stereo not given), the growth in the experiment with DU-145 prostate was 113%; in the experiment with K-562 leukemia it was 105%; in the experiment with MALME-3M melanoma, 97.2%; in the experiment on MDA-MB-231 breast, 100%; in the experiment with RXF 393 renal it was 98.5%; with SF-268 CNS, 101%. Besides, the growth is 101% with SF-295 CNS, 103% in the experiment on SF-539 CNS, 106% in the experiment on UACC-257 melanoma and 102% in the experiment on M14 melanoma.

Regarding `COc1ccc(/C=N/NC(=O)c2cnn3c2NC(c2ccccc2)C3)cc1OC` (stereo not given), the growth was 81.1% with DU-145 prostate; 24.1% with K-562 leukemia; 76.4% in the experiment on MALME-3M melanoma; 66% in the experiment with MDA-MB-231 breast; 78.2% in the experiment on RXF 393 renal; 73.7% with SF-268 CNS. The growth with SF-295 CNS is 36.3%; in the experiment with SF-539 CNS, 63.4%; in the experiment on UACC-257 melanoma, 77.9%; in the experiment with M14 melanoma, 45.5%.
